Results filed as inconclusive are left out. Activity calls are given as the source filed them. Calls follow the shape of the dose curve; as a rule, active = well fitted curve in the direction sought with a large enough effect; inconclusive = small, poorly fitted or top-dose-only effect, or another doubt; inactive = no such curve, though single readings can be large; an effect the other way counts as inactive or inconclusive.

Assay [1] in a line: J3T Cancer Cell Toxicity qHTS against the NCATS CANVASS Library (AID 1347371). The following applies: outcome: dose series up to 46.1 µM. The source says: (§1) Natural products and their derivatives continue to be wellsprings of nascent therapeutic potential. However, many laboratories have limited resources for biological evaluation, leaving their previously isolated or synthesized compounds largely or completely untested. To address this issue, the Canvass library of natural products was assembled (https://tripod.nih.gov/canvass), in collaboration with academic and industry researchers, for quantitative high-throughput screening (qHTS) across a diverse set of cell-based and biochemical assays. The pure (>85% purity by liquid chromatography/mass spectrometry [LC/MS]) Canvass library of 346 natural products were submitted by 45 academic laboratories and companies around the world. We collected pure natural products to circumvent deconvolution and structure elucidation due to time and resource limitations. The library was formatted into 1536-well plates and evaluated in 50 qHTS (in an 11-pnt concentration series) bioassays with broad scope of disease-relevant mechanisms. The resulting data set from 50 different assays was then systematically analyzed to identify overall trends and specific natural products with interesting biological activities. Reported herein are the results of each individual qHTS and their corresponding assay protocol. This assay uses ATP (luminescence) content to measure the cytotoxiciy of compounds on J3T dog glioma cancer cell line. National Center for Advancing Translational Sciences (NCATS), Rockville, MD National Institute of Health (NIH), Bethesda, Maryland
Cancer Cell Toxicity qHTS protocol: for cell lines G06, J3T, and SDT. 1. In a 1536 well, tissue culture treated white solid bottom plates (Corning 7494), 5 uL of J3T cell solution (final concentration of 500 cells / well) was dispensed using the Multidrop Combi dispenser (Thermo Fisher Scientific) into columns 2, 3, 5-48. 2. […] Luminescence signal was acquired via the ViewLux plate reader (PerkinElmer) using a clear emission filter, 2 sec exposure, and 1x binning settings.
For orientation: qHTS replaces the single test concentration by a dilution series.

The target of assay [2] is Nuclear receptor subfamily 1 group I member 3 (Homo sapiens) (UniProt Q14994). Kind of assay: qHTS for Constitutive Androstane Receptor (CAR) Antagonist screened against the NCATS CANVASS Library (AID 1347372).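 Also: cells stimulated with 50 nM CITCO agonist so inhibition reflects antagonism; luciferase from CYP2B6 promoter reporter driven by hCAR in HepG2 cells; series mostly up to about 46 µM.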
Description: as §1, with “The constitutive androstane receptor (CAR) is a nuclear receptor which regulates multiple drug metabolizing enzymes (DMEs) and transporters. […]” for “This assay uses ATP (luminescence) content to measure the cytotoxiciy of compounds on J3T dog glioma cancer cell line. National Center for Advancing Translational Sciences (NCATS), Rockville, MD National Institute of Health (NIH), Bethesda, Maryland”
Material: A double-stable (hCAR and CYP2B6-2.2kb) transfected cell line, derived from human hepatoma (HepG2) cells, was utilized for the duration of the quantitative high-throughput screens. […] A first readout of fluorescence signal was acquired via the ViewLux (PerkinElmer) plate reader using a FITC dichroic mirror, excitation 405/10 nm filter, and emission 540/25 nm filter; and using 65 light energy, 1 second exposure, and 2x binning settings. […] A second readout of luminescence signal was acquired via the ViewLux plate reader using a clear emission filter, 10 second exposure, 2x binning settings. […]

The target is the same in assay [3]. As to the kind of experiment: qHTS for Constitutive Androstane Receptor (CAR) Agonist screened against the NCATS CANVASS Library (AID 1347373).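 Also: every well also contained 1.5 µM PK11195 alongside the test compound.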 Summed up: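 CAR agonism is scored as CYP2B6-promoter luciferase induction in a double-stable transfected HepG2 line, where 1.5uM PK11195 is included in each well. Compounds were tested over a 24hr exposure.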
Assay [4] in a line: qHTS for Hypoxia signaling pathway (HIF-1) agonists against the NCATS CANVASS Library (AID 1347375).
Description: as §1, with “[…] The compounds were also tested for auto fluorescence that may interfere with” for “Reported herein are”, “biological target readout resulting in potential false positives and/or negatives. […]” for “results of each individual qHTS and their corresponding assay protocol. This assay uses ATP (luminescence) content to measure the cytotoxiciy of compounds on J3T dog glioma cancer cell line. National Center for Advancing Translational Sciences (NCATS), Rockville, MD National Institute of Health (NIH), Bethesda, Maryland”

Assay [5] in a line: 10-beta competent E. coli microbial cell viability qHTS against the NCATS CANVASS Library (AID 1347376). Also: series mostly up to about 46 µM.
Description: as §1, with “The BacTiter-Glo microbial cell viability” for “This”, “is a homogeneous method for determining the number of viable bacterial cells in culture based on quantitation of the” for “uses”, “present. ATP is an indicator of metabolically active cells. The homogeneous assay procedure involves adding a single reagent (BacTiter-GloTM Reagent) directly” for “(luminescence) content”, “bacterial cells in medium and measuring luminescence.” for “measure the cytotoxiciy of compounds on J3T dog glioma cancer cell line.”
10-beta competent E.coli cytotoxicity protocol: 1. […] Luminescence signal was acquired via the ViewLux plate reader using a clear emission filter, 2 second exposure and 2x binning settings.

Assay [6] in a line: qHTS for H2AX Agonists against the NCATS CANVASS Library (AID 1347378).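 Also: phospho-H2AX S139 level in CHO-K1 lysates by TR-FRET emission ratio.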 Summed up:
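CHO-K1, 1000 cells/well, o/n 37C; cpd several conc, 3 hr 37C, 0.76% DMSO; lyse 30 min RT; cryptate anti-pH2AX(S139) + d2 anti-H2AX, 24 hr RT; HTRF 665/620.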

Assay [7] is described as follows: qHTS for Inflammasome Signaling Inhibitors: IL-1-beta AlphaLISA screen against the NCATS CANVASS Library (AID 1347379).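 Also: human THP-1 cells primed with LPS then triggered with ATP.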 The following applies: outcome: dose series up to 57.5 µM. Summed up: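 Human THP-1 cells were pretreated 1 hr at 37 °C with compounds (up to 57.5 uM final), then stimulated with LPS (250 ng/mL final) and ATP (1.25 mM final). Secreted IL-1B was read by AlphaLISA after 16 hr.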

The nature of assay [8]: qHTS for Antimalaria activity screened against the NCATS CANVASS Library (AID 1347380).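 Also: Plasmodium falciparum strain Dd2 asexual parasites grown in red blood cells; series mostly up to about 29 µM; nearly all actives have a fitted effect of over 40% in size.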 The source says:
(§2) Natural products and their derivatives continue to be wellsprings of nascent therapeutic potential. However, many laboratories have limited resources for biological evaluation, leaving their previously isolated or synthesized compounds largely or completely untested. To address this issue, the Canvass library of natural products was assembled (https://tripod.nih.gov/canvass), in collaboration with academic and industry researchers, for quantitative high-throughput screening (qHTS) across a diverse set of cell-based and biochemical assays. […] The library was formatted into 1536-well plates and evaluated in 50 qHTS (in an 11-pnt concentration series) bioassays with broad scope of disease-relevant mechanisms. The resulting data set from 50 different assays was then systematically analyzed to identify overall trends and specific natural products with interesting biological activities. […] The proliferation assay assesses the ability of compounds to inhibit the proliferation and/or have cytotoxic effects (72 hr) against the asexual erythrocytic growth of Plasmodium falciparum Dd2, as determined by a SYBRGreen fluorescence assay. […]
Malaria-screen protocol: Assay adopted from Plouffe et al. 2008 PNAS 105: 9059; PMID: 18579783. […] The fluorescence signal was read using the EnVision (PerkinElmer) plate reader (bottom read) using a 485/14 nm excitation and 535/25 nm emission filters.

Assay [9] in a line: qHTS for Hypoxia signaling pathway (HIF-1) antagonists against the NCATS CANVASS Library (AID 1347374). Also: potency is read from the fitted curve at half-maximal effect; nearly all actives have a fitted effect of over 60% in size. The conditions noted are these: HRE-bla ME-180 cells, HIF-1 beta-lactamase reporter, CoCl2. The gist of the method: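 HRE-bla ME-180 cells (2,000/well, 0.5% dialyzed FBS) were pre-incubated 5 h, then given an 11-point compound series plus CoCl2 (60 uM solution as added) for 17 h at 37C. CCF4 β-lactamase read (ex 405, em 460/530 nm) after 2 h at RT.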

Assay [10] in a line: DH5-alpha competent E. coli microbial cell viability qHTS against the NCATS CANVASS Library (AID 1347377).
Description: as §2, with “The BacTiter-Glo microbial cell viability” for “The proliferation”, “assay is a homogeneous method for determining” for “assay assesses”, “the number” for “the ability”, “of viable bacterial cells in culture based on quantitation of the ATP present. […] The homogeneous assay procedure involves adding a single reagent (BacTiter-GloTM Reagent) directly” for “of compounds”, “to bacterial cells in medium and measuring luminescence.” for “to inhibit the proliferation and/or have cytotoxic effects (72 hr) against the asexual erythrocytic growth of Plasmodium falciparum Dd2, as determined by a SYBRGreen fluorescence assay.”

Nuclear receptor subfamily 1 group I member 3 (Homo sapiens), sequence (Q14994 whole entry, looked up): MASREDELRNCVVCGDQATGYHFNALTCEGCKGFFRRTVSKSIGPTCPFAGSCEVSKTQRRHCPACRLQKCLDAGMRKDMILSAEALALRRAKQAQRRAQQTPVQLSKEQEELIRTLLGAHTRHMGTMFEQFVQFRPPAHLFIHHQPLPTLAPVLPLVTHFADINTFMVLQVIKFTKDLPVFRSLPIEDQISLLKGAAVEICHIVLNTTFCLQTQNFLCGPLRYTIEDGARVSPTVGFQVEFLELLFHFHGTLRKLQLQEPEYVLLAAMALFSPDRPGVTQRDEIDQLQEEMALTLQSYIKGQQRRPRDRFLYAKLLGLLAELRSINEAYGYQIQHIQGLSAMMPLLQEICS

Regarding `O=c1cc(-c2ccccc2)oc2cc(O)c(O)c(O)c12`, the call in assay [1], in assay [2], in [3], in [4], in assay [5] and in assay [6] was inactive. The result in [7] and in assay [8] was inactive.
Regarding `O=C(O)C(O)Cc1ccc(O)c(O)c1` (stereo not given), the compound was classed as inactive in assay [1], in [2], in assay [3], in [4], in assay [5] and in assay [10]. Besides, the call in [6] and in [7] was inactive. Further, the Potency in assay [9] is 8.38 µM (active).
For the compound `COC(=O)[C@@H]1[C@H]2C[C@H]3c4[nH]c5ccccc5c4CCN3C[C@@H]2CC[C@@H]1O`, the outcome in [1], in assay [2], in assay [3], in assay [5], in assay [10] and in assay [6] was inactive. Further, the outcome in assay [7] and in assay [8] was inactive.

Values taken from PubChem BioAssay (NCATS).
